In the supplement of paper PMC3334620:
The full ranking holds about 33,000 sequences; the median of “E-score (-0.5 to 0.5)” is about -0.021, and the highest 2% start at about 0.32. Many of the other results were omitted from the sample, so the highest values are more common in it than they were.

These sequences were tested against T1, Zap1 (UniProt P47043) (assay: PBM E-score (8-mer binding enrichment) (E-score (-0.5 to 0.5)); higher = stronger / more preferred TF binding). Details: protein concentration: 200 nM; construct: GST-full length.
T1 sequence: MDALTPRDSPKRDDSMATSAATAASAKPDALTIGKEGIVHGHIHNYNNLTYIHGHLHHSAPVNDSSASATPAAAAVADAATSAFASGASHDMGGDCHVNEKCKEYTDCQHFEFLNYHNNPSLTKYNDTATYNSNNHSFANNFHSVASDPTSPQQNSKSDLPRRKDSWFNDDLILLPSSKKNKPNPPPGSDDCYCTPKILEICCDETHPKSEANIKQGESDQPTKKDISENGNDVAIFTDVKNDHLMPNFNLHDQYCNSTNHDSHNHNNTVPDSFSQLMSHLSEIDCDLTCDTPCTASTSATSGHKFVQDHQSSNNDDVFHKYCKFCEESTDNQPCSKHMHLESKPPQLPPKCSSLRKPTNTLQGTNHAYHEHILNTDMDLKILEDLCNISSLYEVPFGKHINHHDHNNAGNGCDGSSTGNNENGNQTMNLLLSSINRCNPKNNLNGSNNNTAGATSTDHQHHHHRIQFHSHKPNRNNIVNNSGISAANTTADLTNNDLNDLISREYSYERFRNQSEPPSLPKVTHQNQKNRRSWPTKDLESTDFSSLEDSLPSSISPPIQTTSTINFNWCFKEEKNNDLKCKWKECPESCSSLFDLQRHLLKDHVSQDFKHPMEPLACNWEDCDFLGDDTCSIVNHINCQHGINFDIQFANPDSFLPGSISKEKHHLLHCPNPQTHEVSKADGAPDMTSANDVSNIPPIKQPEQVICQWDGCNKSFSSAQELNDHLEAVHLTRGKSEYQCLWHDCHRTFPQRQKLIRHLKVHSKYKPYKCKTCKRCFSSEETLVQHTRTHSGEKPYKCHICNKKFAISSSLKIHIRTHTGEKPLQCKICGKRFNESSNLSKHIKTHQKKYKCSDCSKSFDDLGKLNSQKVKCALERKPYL
In short: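 Universal all-10-mer Agilent arrays, fresh or stripped once, were converted to double-stranded form by primer extension. GST-tagged yeast transcription factors from PURExpress in vitro transcription/translation, full-length or DNA-binding domain only, were applied at about 100-200 nM and detected with fluorescent anti-GST. After masliner normalisation, the Universal PBM Analysis Suite scored each ungapped eight-base word together with its reverse complement by E-score.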

Point of comparison: CGCCCATC, “PBM E-score” value -0.171. Against it:
- CCGGGCGC — lower, -0.315
- AATAACCT — higher, 0.454
- AATAACAT — higher, 0.0801
- GCTAACCC — higher, 0.32
- AATAACGT — higher, 0.0381
- GATAACCC — higher, 0.47
- GATAAACC — higher, 0.21
- CCTAACCC — higher, 0.264
- AATAACAC — higher, 0.107
- ACTAACCC — higher, 0.271
- AATAACCC — higher, 0.466
- GATAACGC — higher, -0.11
- AATAACGC — higher, -0.0593
- ACTATCGC — higher, -0.0428
- AGCAGAAT — higher, 0.0481
- CTACCAAG — higher, 0.0784
- GCATAGGA — higher, -0.135
- GAGTAGGA — lower, -0.289
- GACTGTGA — higher, -0.0753
- AAGCACTC — higher, -0.146
- ACTCGTGG — higher, 0.0689
- ACTAACCA — higher, 0.282
- ACTAACCG — higher, 0.144
- AATAACCG — higher, 0.421
- ACTAACCT — higher, 0.318
- AATAACAG — higher, 0.118
- AATAACGG — higher, 0.169
- CCTAGCAA — higher, 0.0808
- CGTTGGTC — higher, -0.0765
- AAAAGGTC — higher, 0.367
- ATAAGGTC — higher, 0.184
- AAAAGGTG — higher, 0.173
- AAAAGGTT — higher, 0.444
- AAAAGGAT — higher, 0.0556
- CAAAGGTC — higher, 0.314
- CGCAACTA — higher, 0.162
- AGGCCCAA — higher, -0.0071
- GACGCGAA — higher, -0.12
- AGAGAATC — higher, -0.152
- AATGAATG — higher, 0.0096
- AGGCTAGA — higher, -0.15
- TACCTATA — higher, 0.337
- CACCTATA — higher, 0.0311
- TACCTAAA — higher, 0.199
- TACCTAGA — higher, 0.163
- CACCTAAA — higher, 0.191
- GACCTATA — higher, 0.295
- AACCTAAA — higher, 0.356
- TACCTACA — higher, 0.137
- AACCTATA — higher, 0.374
- ATGCGTTC — higher, -0.0993
- GCAGGCAA — higher, -0.144
- ACTCAGAG — higher, 0.11
- CTGATAAA — higher, 0.121
- GGAACACC — higher, 0.105
- ATTTCTCG — higher, 0.176
- CTTGCTAC — higher, 0.0655
- ATCTCACC — higher, -0.0161
- CGACTGGA — lower, -0.193
- ACCTCTAG — higher, 0.411
- ACCTCTAT — higher, 0.293
- ACCTCTAC — higher, 0.259
- ACCTCTCT — higher, 0.0304
- ACCTCTCA — higher, 0.344
- CCCTCTCA — lower, -0.23
- ACCTCAAA — higher, 0.326
- ACCTCAAG — higher, 0.251
- GCCTCAAA — higher, 0.00889
